Drawing on PubChem BioAssay AID1346428 (National Center for Advancing Translational Sciences (NCATS), 2018), this text covers activation for 86 compounds.

Screen size: about 48,000 compounds; about 1,200 (2.5%) were called active. Roughly 2% stayed inconclusive and do not appear here. Many of the other results were omitted from the sample, so actives are more common in it than they were. Values without a mark were called inactive.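 Rule for the calls: active = activation of at least 60% and not above a set upper limit (about 1 call in 100 departs from these limits); inconclusive = activation of 40% to 60%, or above that upper limit; inactive = activation under 40%.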

Sequence of Probable G-protein coupled receptor 32 (Homo sapiens) (O75388 whole entry, looked up, the tested form may be a part): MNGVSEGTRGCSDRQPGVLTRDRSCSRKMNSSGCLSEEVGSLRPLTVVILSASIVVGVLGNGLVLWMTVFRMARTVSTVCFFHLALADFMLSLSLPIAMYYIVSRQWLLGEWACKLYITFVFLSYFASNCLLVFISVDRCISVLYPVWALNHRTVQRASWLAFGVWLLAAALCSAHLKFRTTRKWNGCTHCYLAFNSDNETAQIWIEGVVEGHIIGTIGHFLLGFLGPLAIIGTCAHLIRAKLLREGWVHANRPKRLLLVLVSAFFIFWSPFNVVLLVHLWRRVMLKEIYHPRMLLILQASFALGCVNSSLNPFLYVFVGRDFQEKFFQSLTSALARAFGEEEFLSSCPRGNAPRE

For the experiment, the target named is Probable G-protein coupled receptor 32 (Homo sapiens) (UniProt O75388). Description: qHTS for Agonists of Human Resolvin D1 Receptor DRV1. The following applies: CHO-K1 GPR32 beta-arrestin PathHunter luminescence, 90 min; at 76.9 µM; stronger effect = higher value; zero percent set by DMSO-only wells. Summed up:
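PathHunter enzyme-fragment complementation, CHO-K1 GPR32 stable line; 2,500 cells/well, overnight attach; cpd 90 min 37 °C 5% CO2; detection reagent 1 h RT; chemiluminescence. DMSO = EC0.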
A general note: qHTS replaces the single test concentration by a dilution series.
With `CCn1cc(C(=O)OCC(=O)Nc2cc(C)cc(C)c2)c(=O)c2ccc(C)nc21`, the activation is 20.2%.
On to `COc1cccc(CNC(=O)Cn2ncn3c(cc4ccccc43)c2=O)c1`, for which the activation is -1.19%.
Regarding `COc1cc(CNCCSc2nnnn2C)ccc1OCc1ccc(Cl)cc1Cl`, the activation is 60% (active).
For `O=C(CCS(=O)(=O)c1ccc2c(c1)NC(=O)CO2)Nc1cccc(C(F)(F)F)c1`, the activation is 13.3%.
Consider `COc1cccc(N=C2SC(C(=O)Nc3cccc(Cl)c3)CC(=O)N2C)c1` (stereo unspecified), for which the activation is 68.2% (active).
Consider `CCCn1ccc2c(OCC(=O)NCc3ccc(F)cc3)cccc2c1=O`, for which the activation is 76.6% (active).
On to `COc1ccc2cc(-c3nc(Cl)c4c5c(sc4n3)CC(C)CC5)c(=O)oc2c1` (stereo unspecified), for which the activation is -14.3%.
To `Cc1ccc(Cl)cc1NC(=O)/C(C#N)=C\c1cn(Cc2ccc(F)cc2)c2ccccc12` belongs 7.85%; to `COc1ccc(OC)c(NC(=O)CSc2nc3ccccc3nc2N2CCCCC2)c1`, -20.5%; to `CCCS(=O)(=O)c1ncc(Cl)c(C(=O)Nc2scc(-c3ccccc3)c2C(=O)OCC)n1`, 97.2% (active).
To `COc1ccc(C)cc1Nc1nc2ccccc2c2nnc(C)n12` belongs 9.83%.
To `COc1ccc(N2C(=O)NC(NS(=O)(=O)c3ccc(Cl)cc3)(C(F)(F)F)C2=O)cc1` (stereo unspecified) belongs -2.22%; to `Cc1cc(N2CCN(c3cccc(C(F)(F)F)c3)CC2)n2nc(-c3ccccc3)nc2n1`, -14.2%; to `CC(C)NC(=O)c1nn(-c2ccccc2F)nc1CO`, -8.71%.
For the compound `COc1cc(OC)cc(C(=O)Nc2c(C(=O)Nc3ccc(F)cc3)oc3ccccc23)c1`, the activation was 1.9%.
For the compound `COc1ccc(-c2onc(C)c2C)cc1S(=O)(=O)NCCc1ccccc1`, the activation was 3.28%.
To `COc1ccc(C(=O)Nc2ccc(-n3nncc3-c3ccccc3)cc2)cc1OC` belongs -15.2%; to `CCCCn1cc(S(=O)(=O)c2ccc(OCC)cc2)c(=O)c2cc(OC)c(OC)cc21`, -26%; to `Cc1cccc(NC(=O)CSc2ncc(-c3ccccc3)[nH]2)c1C`, 93% (active).
Next, `COc1cccc(CNC(=O)CN2C(=O)CCc3cc(S(=O)(=O)N4CCOCC4)ccc32)c1`: 0%; `CCc1nc2c(cnn2-c2ccc(C)cc2)c(=O)n1-c1ccc(C)cc1`: -4.43%.
As for `COc1cc(OC)cc(C(=O)Nc2ccc3nc(Nc4cccc(C(F)(F)F)c4)cc(C)c3c2)c1`, the activation is -9.34%.
Next, `CCC(=O)N1CCc2cc(S(=O)(=O)NC(CC(C)C)C(=O)NCCc3cccc(C)c3)ccc21` (stereo unspecified): 64.6% (active); `Cc1ccc(C)c(Oc2c(C(F)(F)F)oc3c(CN4CCN(C)CC4)c(O)ccc3c2=O)c1`: -14.3%.
On to `Cc1ccc2cccc(NC(=O)C(C)Oc3ccc(C)c(C)c3)c2n1` (stereo unspecified), for which the activation is -2.89%.
Turning to `Cc1c(C)n(Cc2ccc(Cl)cc2)c2ccc(C(=O)N3CCN(c4ccccc4F)CC3)cc12`, the activation was -26.9%.
Next, `Cc1nnc(SCc2cc(=O)c3cc(F)ccc3[nH]2)n1C`: -15.5%; `Cc1cc(C)cc(OC(C)C(=O)Nc2nc3c(s2)CCCC3)c1` (stereo unspecified): -14.5%.
With `Cc1ccccc1OCC(=O)Nc1nnc(S(=O)(=O)N2CCCC2)s1`, the activation was 5.36%.
To `CCC(=O)N1CCc2cc(Br)cc(S(=O)(=O)NCc3ccc(Cl)cc3)c21` belongs 19.3%.
With `Cc1nn(Cc2ccc(F)cc2)c(C)c1NC(=O)c1cc(CC(C)C)on1`, the activation is 86.4% (active).
To `Cc1ccccc1NC(=O)Cn1cc(C(=O)c2cccs2)c2ccccc21` belongs -6.21%.
Next, `O=C(NCCc1csc(-c2ccc(C(F)(F)F)cc2)n1)C(=O)Nc1ccc(F)c(Cl)c1`: -7.23%; `COc1cccc(NC(=O)Nc2ccc3c(c2)N(C)C(=O)c2ccccc2S3)c1`: 4.16%.
Next, `COc1ccc(Cl)cc1NC(=O)NCC1CCN(Cc2ccccc2F)CC1`: -10.4%; `COc1ccc(NC(=O)CCCN2C(=O)CCn3nc(-c4cn(C)c5ccccc45)cc32)cc1OC`: 17.2%.
`Cc1ccc(NC(=O)CSc2nc3c([nH]c4ccccc43)c(=O)n2-c2ccccc2)cc1Cl`: the activation was -26.8%.
Next, `CCCCN(CCCC)CCC(O)c1cc2c(Cl)cc(Cl)cc2c2cc(C(F)(F)F)ccc12` (stereo unspecified): 98.9% (active); `CCn1cc(C(=O)N2CCN(c3cc(Cl)ccc3C)CC2)c(=O)c2cc(S(=O)(=O)N3CCCC3)ccc21`: -4.63%.
Consider `CC(C)Oc1ccc(NC(=O)c2cc3ccccc3o2)cc1`, for which the activation was 63.5% (active).
On to `COc1ccc(-c2nc(CCNC(=O)c3ccc(Br)o3)cs2)cc1`, for which the activation was 6.04%.
With `Cc1ccccc1C(=O)N(Cc1ccc(N(C)C)cc1)CC1CCCO1` (stereo unspecified), the activation was -21.9%.
Next, `CC1=C(c2ccc(C)cc2)S(=O)(=O)NC1=NCCCN1CCN(c2cc(C)ccc2C)CC1`: 84.3% (active); `O=C(c1ccc2c(c1)N(Cc1ccccc1)C(=O)c1ccccc1S2(=O)=O)N1CCC(Cc2ccccc2)CC1`: -8.72%.
As for `CCCCN(C)CCCNC(=O)CN1N=C(c2ccc(OC)cc2)CCC1=O`, the activation is 11.3%.
To `COc1ccccc1-c1cc2nc(C)c(CCC(=O)O)c(C)n2n1` belongs -0.841%; to `CCC(=O)N1CCc2cc(S(=O)(=O)NC(Cc3ccccc3)C(=O)NCc3ccc(C)cc3)ccc21` (stereo unspecified), -14.4%; to `CN(Cc1ccccc1)C(=O)c1cn(C)c2ccc(S(=O)(=O)N3CCCCC3)cc2c1=O`, 13.1%.
In the case of `CCOC(=O)c1ccc(CN(Cc2ccccc2)S(=O)(=O)c2ccc(Cl)cc2)cc1`, the activation was -16.7%.
`COc1cc(CNCCSc2nnnn2C)ccc1OCc1c(F)cccc1Cl`: the activation was 14.1%.
As for `CCn1cc(C(=O)NCc2ccccc2)c(=O)c2cc(S(=O)(=O)N3CCCCC3)ccc21`, the activation is 0.542%.
Next, `Cn1c(=O)sc2cc(NS(=O)(=O)c3ccc(C(C)(C)C)cc3)ccc21`: -13.3%; `Cc1ccccc1OCc1ccc(-c2nc(C#N)c(N3CCCCC3)o2)o1`: -28.2%.
To `COc1cccc(CNC(=O)CCc2nc(-c3ccc(C)cc3)no2)c1` belongs 92.5% (active); to `CCC(C(=O)OCCN(CC)CC)c1ccccc1` (stereo unspecified), 1.87%; to `CCC1CCCCN1Cc1c(O)ccc2c(=O)c(Oc3ccccc3Cl)c(C(F)(F)F)oc12` (stereo unspecified), 102% (active).
Next, `Cc1ccc(/C=C(\C#N)C(=O)Nc2cc(C)ccc2C)cc1`: 98.1% (active); `Cc1oc2ccc(O)c(CN3CCOCC3)c2c1C(=O)Nc1cccc(Cl)c1C`: 18.4%; `COc1ccc(-c2cc(C(=O)NCc3cc(OC)c(OC)c(OC)c3)[nH]n2)cc1`: -1.24%.
Turning to `COc1ccc(CC(=O)Nc2ccc(-c3nc4ccccc4s3)c(C)c2)cc1`, the activation was 27.8%.
`Cc1ccc(S(=O)(=O)N2CCCc3cc(NS(=O)(=O)c4cc(C)ccc4C)ccc32)cc1`: the activation was -16.6%.
To `Cc1ccccc1C(=O)Nc1nnc(S(=O)(=O)N(C)c2ccc(Cl)cc2)s1` belongs 8.7%; to `O=S(=O)(Nc1ccc2nc(-c3cccc(Cl)c3)oc2c1)c1ccccc1`, 93.4% (active).
Next, `COC(=O)c1ccc2c(c1)N(CC(=O)Nc1ccc(C)c(C)c1)C(=O)c1ccccc1S2`: -13.7%.
In the case of `Cc1[nH]c2ccccc2c1C(c1ccccc1)c1cccs1` (stereo unspecified), the activation is 73.6% (active).
Next, `O=C(NC1CC(=O)N(c2ccc(F)cc2)C1)C1CCCCC1` (stereo unspecified): -2.56%; `CC(C)c1ccc(S(=O)(=O)Nc2ccc(O)c(Sc3nc4ccccc4s3)c2)cc1`: 70.6% (active).
Regarding `O=C(Nc1ccc(O)c(-c2nc3ccccc3o2)c1)c1ccc(-c2cccc(Cl)c2)o1`, the activation is 10.7%.
Next, `Cc1ccc(C)c(N2CCN(C(=O)Cn3nc(C)c4sc5ccccc5c4c3=O)CC2)c1`: -8.71%; `CCOc1ccc(NC(=O)c2c(NC(=O)Cc3ccccc3)sc3c2CCC(C)C3)cc1` (stereo unspecified): -11.2%; `COc1ccc(NC(=O)CCc2nnc3n(CC(C)C)c(=O)c4ccccc4n23)cc1OC`: 10.7%.
Next, `Cc1ccccc1CNC(=O)Cn1c(C)c2cnn(-c3ccccc3)c(=O)c2c1C`: -12.3%; `O=C(Nc1cc(C(F)(F)F)ccc1Cl)c1cc2nc(-c3ccc4c(c3)OCO4)cc(C(F)(F)F)n2n1`: -10.2%; `COc1cccc(CNC(=O)c2cc(=O)[nH]c3ccc(S(=O)(=O)N4CCCCC4)cc23)c1`: -3.54%.
As to `CN1CC[C@H](c2c(O)cc(O)c3c(=O)cc(-c4ccccc4Cl)oc23)[C@H](O)C1`, the activation was -16.5%.
With `CCN(CC)CCNC(=O)c1cc2c(=O)oc3ccc(C)cc3c2s1`, the activation was 67.3% (active).
Regarding `CC(=O)c1ccc(S(=O)(=O)N2CCC(Oc3ccc(-n4cnnn4)cc3)CC2)cc1`, the activation was -8.41%.
Next, `COc1cccc(-c2nnc3n(CCc4ccccc4)c(=O)c4ccccc4n23)c1O`: 77.1% (active); `CCOc1ccccc1NC(=O)Cn1c(=O)n(Cc2ccccc2)c(=O)c2c(C)c(C(=O)N(C)C)sc21`: -24.5%; `Cn1nnnc1SCCNCc1ccc(Cl)c(Cl)c1`: -5.94%.
Next, `Cc1ccc(-n2c(=O)c3cccnc3n2CC(=O)Nc2ccccc2C(F)(F)F)cc1C`: -16.8%.
As to `CC(=O)Nc1ccc(NC(=O)C2CCCN(S(=O)(=O)c3ccc4c(c3)CCCC(=O)N4)C2)cc1` (stereo unspecified), the activation is 16.8%.
Regarding `CC(Nc1ccc(-c2nc(-c3ccco3)no2)cc1[N+](=O)[O-])c1ccccc1` (stereo unspecified), the activation was -14.5%.
Take `Cc1cccc(-n2ncc(C(=O)N3CCc4ccccc4C3)c2C2CCN(C(=O)OC(C)(C)C)CC2)c1`: the activation was -17.8%.
`CCC(Sc1nnc(-c2ccc(OC)cc2)c(-c2ccc(OC)cc2)n1)C(=O)NC1CCCCC1` (stereo unspecified): the activation is -11.5%.
For the compound `COC(=O)c1cc(S(=O)(=O)N2CCN(c3cc(Cl)ccc3C)CC2)c[nH]1`, the activation is 13.7%.
